# This is a sample that favours compounds with a hit; in the whole collection about 21% have one here.
# TDP1 cell CPT: DT40-hTDP1 cell growth loss with CPT; chicken DT40 Tdp1-/-;hTDP1 cells + 20 nM CPT, ATP luminescence, 48 h; Potency, µM (top dose mostly 46.2 µM), for inactives: at the top dose activity change, negative = growth inhibition, usual class: inhibitors; hit rate 12% among 420,000; note: potency is the fitted concentration of half-maximal effect; nearly all actives have a fitted effect of over 55% in size
#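 Chicken DT40 Tdp1-/- cells complemented with human TDP1, 400 cells/well, exposed to compounds plus 20 nM camptothecin for at least 48 h at 37 C; viability read as ATP content by CellTiter-Glo luminescence.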
# DT40 TDP1 no CPT: qHTS for Inhibitors of human tyrosyl-DNA phosphodiesterase 1 (TDP1): qHTS in cells in absence of CPT; DT40 Tdp1-/- hTDP1 cells, no CPT, ATP luminescence, 48 h; Potency, µM (highest dose often 46.2 µM), without a hit: at the highest dose activity change, negative = growth inhibition, usual class: inhibitors; hit rate 15% among 420,000; AID 686978, 2013; note: potency is the fitted concentration of half-maximal effect; nearly all actives have a fitted effect of over 55% in size
#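 No-CPT arm: Tdp1-/-;hTDP1 DT40 cells (400/well) plus compounds, incubated ≥48 hr at 37 °C. Readout CellTiter-Glo luminescence.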
# IL1B secr inh: inflammasome signaling inhibition, IL-1 beta readout | THP-1 LPS/ATP IL-1B secretion, AlphaLISA, 16 h; hits give low values | activity change, % at 57.5 µM | hit rate 4.7% among 360,000 | AID 743279; in the data active = activity change below about -50%; inconclusive = mostly about -30% to -49%
#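 THP-1 cells pretreated 1 hr with compounds (up to 57.5 uM final), then stimulated with LPS (250 ng/mL final) plus ATP (1.25 mM final); secreted IL-1B measured by AlphaLISA after 16 hr, decreased signal indicating inhibition.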
# RORg inh: inhibitors of mouse ROR gamma transcriptional activity | hit rate 5.4% among 310,000 | P51450 | Potency, µM (series often up to 53.6 µM), for the others: top-dose activity change, negative = inhibition, usual class: inhibitors | Drosophila S2 Gal4-RORgamma UAS-luciferase reporter, 20 h | AID 2551; note: potency is the fitted concentration of half-maximal effect; nearly all actives have a fitted effect of over 60% in size
# Target sequence (P51450 whole entry, looked up, the tested form may be a part): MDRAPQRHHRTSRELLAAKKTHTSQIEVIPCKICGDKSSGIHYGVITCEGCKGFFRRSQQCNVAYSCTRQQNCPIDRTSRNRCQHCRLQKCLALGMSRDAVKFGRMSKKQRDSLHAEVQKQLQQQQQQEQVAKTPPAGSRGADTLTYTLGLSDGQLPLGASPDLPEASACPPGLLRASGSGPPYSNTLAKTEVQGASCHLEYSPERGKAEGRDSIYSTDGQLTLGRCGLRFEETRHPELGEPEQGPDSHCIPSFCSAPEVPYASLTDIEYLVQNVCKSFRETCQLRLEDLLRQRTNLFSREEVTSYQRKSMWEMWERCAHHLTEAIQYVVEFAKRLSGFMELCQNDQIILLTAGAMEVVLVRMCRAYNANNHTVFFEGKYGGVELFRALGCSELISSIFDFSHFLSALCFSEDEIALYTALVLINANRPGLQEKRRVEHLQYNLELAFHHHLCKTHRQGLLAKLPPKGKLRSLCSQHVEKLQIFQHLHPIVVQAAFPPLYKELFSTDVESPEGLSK
#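 Using a luciferase readout, inhibitors were identified by reduced reporter activity in Drosophila cells coexpressing a copper-inducible Gal4–ROR gamma fusion and UAS-driven Photinus luciferase, incubated 20 hr after 700 uM copper sulfate.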
# Gal4-VP16 FLuc: Gal4-VP16 reporter inhibition counter-screen; Drosophila S2 Gal4-VP16 UAS-luciferase, luminescence, 20 h; Potency, µM (series often up to 53.6 µM), for the others: at the top dose activity, negative = inhibition, most hits filed as inhibitors; hit rate 3.5% among 310,000;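 note: Gal4-VP16 expression switched on by copper sulfate through the metallothionein promoter; potency is the fitted concentration of half-maximal effect; nearly all actives have a fitted effect of over 50% in size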
# ELG1 DNA repair: blocks ELG1-dependent DNA repair in HEK293T cells; HEK293T ELG1-luciferase reporter, luminescence, 16 h; DNA damage induced by 5-fluorouridine; Potency, µM (titrated, usually from 46.1 µM), for inactives: at the top dose activity change, negative = inhibition, actives largely listed as inhibitors; hit rate 2.3% among 330,000; AID 504467; note: potency is the fitted concentration of half-maximal effect; nearly all actives have a fitted effect of over 55% in size
#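 Quantitative HTS, concentration-response format. 2,000 cells/well co-treated with 5-fluorouridine and compound, 16 hr in 5% CO2 at 37 °C; ONE-Glo luminescence read after 30 min.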
# * marks the source's active call; other numbers are inactive results; i = inactive; ? = inconclusive; · = no result shown; [ ] = remark or other dose. Unless noted, calls come from the whole dose curve; as a rule, active = well fitted curve in the direction sought with a large enough effect; inconclusive = small, poorly fitted or top-dose-only effect, or another doubt; inactive = no such curve, though single readings can be large; an effect the other way counts as inactive or inconclusive. % is set by controls: 0 for no effect and ±100 for the full control effect.
SMILES,TDP1 cell CPT,DT40 TDP1 no CPT,IL1B secr inh,RORg inh,Gal4-VP16 FLuc,ELG1 DNA repair
COc1ccc(-c2noc(CCCC(=O)N3CCOCC3)n2)cc1,?,?,10,?,1%,-18%
Fc1cccc(Cc2c(-c3cccc(Cl)c3)nc3c(Cl)cc(C(F)(F)F)cn23)c1,-8%,-18%,16,·,·,·
COc1ccc(-n2c(=O)c3sc4ccccc4c3n(CC(=O)N3CCCC3)c2=O)cc1,-15%,-27%,·,·,·,·
Cc1oc2c(c1C(=O)Nc1ccc(OC(F)(F)F)cc1)C1=NCCN1C=N2,-2%,-3%,·,·,·,·
O=c1[nH]c(Cc2ccc(F)cc2)nc2scc(-c3ccc(F)cc3)c12,13µM*,26µM*,0,?,-21%,-2%
Cc1cc(N2CCN(C(=O)c3cccs3)CC2)c(F)cc1[N+](=O)[O-],10µM*,5.2µM*,-5,?,?,?
CCN(CC)c1ccc(C=NCCNS(=O)(=O)c2ccc(C)cc2)cc1,5%,-2%,-9,104%,?,0%
Cc1cc(Nc2cccc(Cl)c2)nc(-c2ccccc2O)n1,29µM*,?,?,31%,-9%,-11%
Cc1ccc(C2CC(=O)C(C=NCCN3CCN(C(=S)Nc4ccc(F)cc4)CC3)=C(O)C2)cc1 (stereo not drawn),-3%,?,-4,33%,?,-14%
Cc1ccc(Nc2nc3ccccc3n3cnnc23)c(Cl)c1,-23%,-30%,-10,5%,-2%,8%
CC(=O)/C(=C\Nc1ccc(OCc2ccccc2)cc1)c1ccccc1,18µM*,29µM*,-6,33%,14%,4%
COc1ccc(-c2cc(N)n(S(=O)(=O)c3c(F)c(F)c(F)c(F)c3F)n2)cc1OC,0.18µM*,0.82µM*,-87*,?,7.1µM*,23µM*
O=C(N/N=C/c1cc(Br)c(O)c(Br)c1)c1cc2c(ccc3ccccc32)o1,13µM*,?,-23,?,?,-5%
O=C(Nc1ccc(F)cc1)c1ccc(S(=O)(=O)N2CCCC2)cc1,2%,?,-75*,1%,9%,-16%
O=[N+]([O-])c1ccc(S(=O)(=O)N2CCN(c3ccnc4cc(Cl)ccc34)CC2)cc1,18µM*,?,-18,44%,-1%,-9%
COc1ccc(CCNC(=O)c2c(Nc3ccccc3C)sc(C(=O)c3ccccc3)c2N)cc1OC,?,9.2µM*,·,·,·,·
CCOc1ccc(CNC(=O)Cn2ncc3c(=O)oc4ccc(C)cc4c32)cc1,-2%,-23%,·,·,·,·
CCC(C)NC(=O)c1cnn2c1NC(c1cccs1)CC2C(F)(F)F (stereo not drawn),-10%,-28%,-15,-6%,-1%,0%
Cc1cccc(NC(=O)c2cc3c([nH]c4ccccc43)c(C)n2)c1C,6.5µM*,?,-1,?,-2%,?
O=C1NC(=O)/C(=C/c2ccc(-c3cccc([N+](=O)[O-])c3)o2)S1,16µM*,?,-10,-1%,-4%,-14%
CC(C)(C)C(=O)N1CCN(c2ccnc3cc(Cl)ccc23)CC1,?,?,-14,36%,-9%,?
COc1ccc(N2CCN(C(=O)c3ccccc3Br)CC2)c([N+](=O)[O-])c1,?,15µM*,-61*,-1%,-17%,-2%
CN(C)S(=O)(=O)c1cccc(C(=O)Nc2ccccc2)c1,0%,-22%,10,-2%,-19%,3%
CC1CCCC(NC(=O)NC(=O)COC(=O)C2=NN(c3ccccc3)C(=O)CC2)C1C (stereo not drawn),-2%,6%,0,·,·,13%
CCN(CC)S(=O)(=O)c1ccc(S(=O)(=O)NCC2CCCO2)cc1 (stereo not drawn),-6%,8%,-8,·,·,1%
SMILES,TDP1 cell CPT,DT40 TDP1 no CPT,IL1B secr inh,RORg inh,Gal4-VP16 FLuc,ELG1 DNA repair
O=C(NCCCN1CCOCC1)c1ccc(Sc2ccc(F)cc2)c([N+](=O)[O-])c1,?,16µM*,-28,12%,-5%,-3%
CC1Cc2cc(S(=O)(=O)N3CCC(C(=O)N4CCCCC4)CC3)ccc2N1C(=O)C1CC1 (stereo not drawn),?,-17%,1,-12%,5%,-1%
Cc1cccc(Cn2ccn(Cc3ccc(Cl)cc3)c(=O)c2=O)c1,?,-12%,·,·,·,·
COC(=O)c1cc(OCC(=O)Nc2ccc3c(c2)CCC3)cc(C(=O)OC)c1,-5%,-12%,22,·,·,-1%
CC1C(=O)N(Cc2cn(CCC3OCCO3)nn2)CCS(=O)(=O)N1Cc1ccc(-c2ccc(F)cc2)cc1 (stereo not drawn),?,?,17,·,·,·
CCOc1ccccc1NC(=O)CCCNC(=O)c1ccc(Cl)cc1,7%,-16%,28,12%,11%,8%
COc1ccc(CNC(=O)C2CCN(C(=O)[C@@H]3Cc4ccccc4CN3)CC2)cc1,16µM*,?,-15,5%,-9%,16%
CCCOc1cc(C)c(S(=O)(=O)NCc2cccs2)cc1C,?,?,0,·,·,?
CCOC(=O)N1CCN(C(=O)C2CC(=O)N(c3ccc(C)cc3)C2)CC1 (stereo not drawn),-29%,-14%,-6,·,·,8%
O=C(CSc1cccc[n+]1[O-])c1cc2ccccc2o1,21µM*,?,-12,?,?,?
Cc1cc(-n2c(C)c3c(C)nnc(C)c3c2C)ccc1N,8.2µM*,?,·,1%,-17%,-23%

# Screens from PubChem BioAssay.
